Data published in PubChem BioAssay (NCATS).
Inconclusive results are not listed. Activity calls are given as the source filed them. Unless noted, calls come from the whole dose curve; as a rule, active = well fitted curve in the direction sought with a large enough effect; inconclusive = small, poorly fitted or top-dose-only effect, or another doubt; inactive = no such curve, though single readings can be large; an effect the other way counts as inactive or inconclusive.

Columns and labels:
[1] = Cell Viability - Mesenchymal (AID 546);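 note: cells exposed to compound for 40 hours before reading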
Procedure, shortened: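 CellTiter-Glo luminescence (intracellular ATP, 20 min room temperature) after 40 hr compound exposure at 37 °C of 1000 glomerulus-derived human kidney mesenchymal cells/well; AC50 values obtained by fitting qHTS concentration-response data to the Hill equation.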

[2] = target: 3',5'-cyclic-AMP phosphodiesterase 4B (Homo sapiens) (UniProt Q07343); assay: qHTS Assay for Inhibitors of PDE-IV (AID 607; active = well fitted activation curve with a large enough effect in the main read-out, with a control signal flat, not every such curve was filed as active)
3',5'-cyclic-AMP phosphodiesterase 4B (Homo sapiens), sequence (Q07343 whole entry, looked up): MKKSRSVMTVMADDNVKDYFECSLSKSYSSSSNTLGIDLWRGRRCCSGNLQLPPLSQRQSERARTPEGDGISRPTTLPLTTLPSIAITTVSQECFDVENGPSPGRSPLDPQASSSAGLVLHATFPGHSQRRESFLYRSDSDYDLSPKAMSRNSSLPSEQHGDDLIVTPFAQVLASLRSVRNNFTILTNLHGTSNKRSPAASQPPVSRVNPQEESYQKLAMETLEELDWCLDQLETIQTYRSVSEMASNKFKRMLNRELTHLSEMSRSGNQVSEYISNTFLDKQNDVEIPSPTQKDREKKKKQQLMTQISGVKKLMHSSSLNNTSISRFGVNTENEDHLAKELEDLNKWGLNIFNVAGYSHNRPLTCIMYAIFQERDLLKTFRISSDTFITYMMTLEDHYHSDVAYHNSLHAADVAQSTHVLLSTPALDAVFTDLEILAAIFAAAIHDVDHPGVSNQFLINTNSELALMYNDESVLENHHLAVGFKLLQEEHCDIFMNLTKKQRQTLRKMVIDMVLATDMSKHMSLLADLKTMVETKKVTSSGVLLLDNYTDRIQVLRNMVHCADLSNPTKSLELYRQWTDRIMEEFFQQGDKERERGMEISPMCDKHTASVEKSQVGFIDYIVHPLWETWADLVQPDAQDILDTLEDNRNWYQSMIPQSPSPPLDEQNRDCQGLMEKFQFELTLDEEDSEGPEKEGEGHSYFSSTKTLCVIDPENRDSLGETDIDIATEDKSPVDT
Procedure, shortened: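 HEK293 ACTOne cells with CNG channel (1000/well), endogenous PDE4; membrane potential dye, compounds up to 22.9 uM final. Fluorescence Ex 535/Em 590; RO 20-1724 (100 uM final) as reference.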

[3] = Cellular Toxicity (caspase-3) HepG2 (AID 654); note: potency is the fitted concentration of half-maximal effect;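 for caspase-3 activation: cells exposed to compound for 16 hours before reading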
Procedure, shortened: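 Luminescent Caspase-Glo 3/7 readout after 16 hr compound exposure of human hepatocellular carcinoma HepG2 cells at 37 °C; qHTS concentration-response, normalized DMSO = 0%, 100 uM tamoxifen = 100%; AC50 by standard Hill equation.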

[4] = Cellular Toxicity (caspase-3) Jurkat (AID 655);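 note: cells exposed to compound for 16 h at 37 °C before reading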; note: potency is the fitted concentration of half-maximal effect
Procedure, shortened: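 Luminescent caspase-3/7 readout (aminoluciferin substrate cleavage) in human T-cell leukemia Jurkat cells after 16 hr compound exposure. Concentration-response normalized to DMSO and 100 uM tamoxifen; AC50 by standard Hill equation.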

[5] = Cellular Toxicity (caspase-3) HUV-EC-C (AID 656)
Procedure, shortened: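 Luminescent caspase-3/7 activation (aminoluciferin substrate cleavage) in HUV-EC-C cells after 16 hr compound exposure, 37°C. Signal normalized to DMSO basal and 100 uM tamoxifen as 100%; AC50 from concentration-response fitted with the Hill equation.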

[6] = Cellular Toxicity (caspase-3) SHSY5Y (AID 657);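 note: cells exposed to compound for 16 hours at 37 °C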
Procedure, shortened: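 Luminescent caspase-3/7 readout (aminoluciferin release) in SH-SY5Y cells after 16 h compound exposure in complete medium. Activity scaled between DMSO basal and 10 uM staurosporine as 100%; concentration-response fitted to Hill equation for AC50.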

[7] = Cellular Toxicity (caspase-3) BJ (AID 658);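 note: cells exposed to compound for 16 hours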
Procedure, shortened: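 Caspase-Glo 3/7 luminescence, read 1 hr after reagent at room temperature, in normal BJ fibroblasts exposed 16 hours at 37 °C. AC50 values from Hill-equation concentration-response, scaled between DMSO basal and 10 uM staurosporine as 100%.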

[8] = Cellular Toxicity (caspase-3) MRC-5 (AID 659); settings: Potency: caspase-3 activation; note: potency is the fitted concentration of half-maximal effect
Procedure, shortened: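 Luminescent Caspase-Glo 3/7 read-out (1 h, room temperature) after a 16 h, 37 °C compound exposure of MRC-5 lung fibroblasts at 1500 cells/well. Concentration-response AC50 from Hill equation; 0% DMSO, 100% 10 uM staurosporine.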

[9] = Cellular Toxicity (caspase-3) Mesangial (AID 660);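 note: combined caspase 3 and 7 activity read by Caspase-Glo luminescence; cells exposed to compound for 16 h before the caspase read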
Procedure, shortened: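 Luminescent Caspase-Glo 3/7 readout (aminoluciferin substrate cleavage, 20 min RT) after 16 h compound exposure at 37 °C of normal human mesangial cells. Signal increase normalized between DMSO basal and 100 uM tamoxifen; Hill-equation AC50.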

[10] = Cellular Toxicity (caspase-3) SK-N-SH (AID 661);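 note: cells exposed to compound for 16 hours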
Procedure, shortened: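 Luminescent Caspase-Glo 3/7 read-out after 16 hr compound exposure of SK-N-SH neuroblastoma cells at 37 °C. Signal increase normalized to DMSO (basal) and 10 uM staurosporine (100%); AC50 from Hill equation fits of qHTS concentration-response data.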

Measured: Potency

Cc1cc(CC(=O)O)n(C)c1C(=O)c1ccc(Cl)cc1
inactive: all assays above

[Cl][In]([Cl])[Cl]
not listed: [2]
inactive: all other assays above

COC(=O)C1=C(C)NC(C)=C(C(=O)OC)C1c1ccccc1[N+](=O)[O-]
not listed: [6]
inactive: all other assays above

c1ccc2c(CC3=NCCN3)cccc2c1
inactive: [2]

NCCNCCNCCN
not listed: [2]
inactive: all other assays above

CCN(CC)CCOC(=O)C1(C2CCCCC2)CCCCC1
inactive: [2]

CCCn1cnc2c1c(=O)n(CCCCC(C)=O)c(=O)n2C
inactive: [2]

CC1(C)[C@@H]2CC[C@@]1(C)C(=O)C2
not listed: [2]
inactive: all other assays above

COc1ccccc1O
not listed: [2]
inactive: all other assays above

Nc1ccc(S(=O)(=O)Nc2nccs2)cc1
inactive: all assays above

CCOc1ccc2ccccc2c1C(=O)N[C@@H]1C(=O)N2[C@@H]1SC(C)(C)[C@@H]2C(=O)O
inactive: [2]

Cc1cc(N)c2ccccc2[n+]1CCCCCCCCCC[n+]1c(C)cc(N)c2ccccc21
inactive: [2]

CCCCOC(=O)c1ccc(O)cc1
inactive: all assays above

C#CCN(C)Cc1ccccc1
inactive: [2]

O=C1O[C@H]([C@@H](O)CO)C(O)=C1O
not listed: [2]
inactive: all other assays above

C[C@]12C[C@H](O)[C@H]3[C@@H](CCC4=CC(=O)CC[C@@]43C)[C@@H]1CC[C@@H]2C(=O)CO
not listed: [2]
inactive: all other assays above

NC(=O)c1ncn([C@@H]2O[C@H](CO)[C@@H](O)[C@H]2O)n1
not listed: [2]
inactive: all other assays above

NC(=O)N/N=C/c1ccc([N+](=O)[O-])o1
not listed: [2]
inactive: all other assays above

Oc1cccc(O)c1
not listed: [2]
inactive: all other assays above

CCN(CC)CCNC(=O)c1cc(Cl)c(N)cc1OC
inactive: [2]

CN(C)CCCN1c2ccccc2Sc2ccc(Cl)cc21
inactive: [2]

CCCCCCCCCCCCOS(=O)(=O)O
not listed: [2]
inactive: all other assays above

NCCNCCNCCNCCN
not listed: [2]
inactive: all other assays above

CC12CCC(CC1)C(C)(C)O2
not listed: [2]
inactive: all other assays above

COc1ccc2c(c1)C(=O)N(CCc1ccc(S(=O)(=O)NC(=O)NC3CCCCC3)cc1)C(=O)C2(C)C
inactive: [2]

C=Cc1c(C)c2cc3[nH]c(cc4nc(cc5nc(cc1[nH]2)C(C)=C5CCC(=O)O)C(CCC(=O)O)=C4C)c(C)c3C=C
inactive: [2]

Cc1cc2nc3c(=O)[nH]c(=O)nc-3n(C[C@H](O)[C@H](O)[C@H](O)CO)c2cc1C
not listed: [2]
inactive: all other assays above

CCn1cc(C(=O)O)c(=O)c2cnc(N3CCNCC3)nc21
inactive: [2]

CC1=C(CC(=O)O)c2cc(F)ccc2/C1=C\c1ccc(S(C)(=O)=O)cc1
inactive: [2]

N=c1c[n+](N2CCOCC2)[n-]o1
inactive: [2]

CC(C)NC[C@H](O)c1ccc(O)c(O)c1
inactive: [2]

CC(=O)c1ccc2c(c1)N(CCCN(C)C)c1ccccc1S2
inactive: [2]

Cc1c(O)cccc1C(=O)N[C@@H](CSc1ccccc1)[C@H](O)CN1C[C@H]2CCCC[C@H]2C[C@H]1C(=O)NC(C)(C)C
inactive: [5] | [6] | [7] | [9]
active: [3] 63.1 µM | [4] 31.6 µM | [8] 50.1 µM

CCCCOc1cc(C(=O)OCCN(CC)CC)ccc1N
inactive: [2]

Cn1cc[nH]c1=S
inactive: [2]

NC1CCN(c2cccc(Cl)n2)CC1
inactive: [2]

O=C(CCCN1CCN(c2ccccn2)CC1)c1ccc(F)cc1
inactive: [2]

CCCCCCCCCCCCCCCC(=O)NCCO
inactive: [2]

NS(=O)(=O)c1cc2c(cc1Cl)NC(CSCc1ccccc1)=NS2(=O)=O
inactive: [2]

CC1=C(CC(=O)O)c2cc(F)ccc2/C1=C\c1ccc(S(C)=O)cc1 (centres undefined)
inactive: [2]

Nc1ccc(S(=O)(=O)NC(=O)c2ccccc2)cc1
inactive: [2]

CN(C)CCC=C1c2ccccc2CCc2ccccc21
not listed: [1] | [4]
inactive: all other assays above

NC(N)=NCCC[C@H](N)C(=O)O
inactive: [2]

Cc1cccc(Nc2cc(Cl)nc(SCC(=O)O)n2)c1C
inactive: [2]

OCCN1CCN(CCCN2c3ccccc3Sc3ccc(Cl)cc32)CC1
inactive: [2]

CC1(C)OC(=O)NC1=O
inactive: [2]

O=C1c2c(O)cccc2Cc2cccc(O)c21
not listed: [1] | [2]
inactive: all other assays above

c1ccc(CN(CC2=NCCN2)c2ccccc2)cc1
inactive: [2]

COc1ccc(Cl)cc1C(=O)NCCc1ccc(S(=O)(=O)NC(=O)NC2CCCCC2)cc1
inactive: [2]

CNCCCC1c2ccccc2C=Cc2ccccc21
inactive: [2]

Nc1cc(=O)[nH]c(N)n1
inactive: [2]

CCCCN1CCCC[C@H]1C(=O)Nc1c(C)cccc1C
inactive: [2]

C[C@H](N)[C@H](O)c1cccc(O)c1
inactive: [2]

Cc1cc2c(cc1S(N)(=O)=O)S(=O)(=O)CCC2
inactive: [2]

Nc1ccc(S(=O)(=O)Nc2ccc(Cl)nn2)cc1
inactive: [2]
